Compound activity deposited in PubChem by National Center for Advancing Translational Sciences (NCATS).
Rows were chosen to be rich in hits. Some 19% of all compounds tested hit in one or more screens of this group.
ELG1 DNA repair = blocks ELG1-dependent DNA repair in HEK293T cells. HEK293T ELG1-luciferase reporter, luminescence, 16 h; DNA damage induced by 5-fluorouridine. Potency, µM (top dose mostly 46.1 µM), for the others: top-dose activity change, negative = inhibition, actives largely listed as inhibitors. hit rate 2.3% among 330,000. AID 504467; further: potency means the concentration at half of the fitted maximal effect; nearly all actives have a fitted effect of over 55% in size
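Reporter activity after DNA damage by 5-fluorouridine is monitored. Compound-treated cells incubate 16 hr at 37 °C, then ONE-Glo is added for 30 min before luminescence reading.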
IL-1B inflam inh = inhibitors of inflammasome signaling (IL-1 beta secretion). activity change, % at 57.5 µM. THP-1 LPS/ATP IL-1B secretion, AlphaLISA, 16 h; active compounds read low. hit rate 4.7% among 360,000; in the data active means activity change below about -50%; inconclusive means mostly about -30% to -49%
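Secreted IL-1B measured by AlphaLISA bead assay after 16 h compound exposure of THP-1 cells; compounds (final up to 57.5 uM) added 1 h before LPS (250 ng/mL) and ATP (1.25 mM) stimulation; lower signal means less secretion.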
DT40 TDP1 no CPT = qHTS for Inhibitors of human tyrosyl-DNA phosphodiesterase 1 (TDP1): qHTS in cells in absence of CPT; DT40 Tdp1-/- hTDP1 cells, no CPT, ATP luminescence, 48 h; Potency, µM (top dose mostly 46.2 µM), without a hit: top-dose activity change, negative = growth inhibition, actives largely listed as inhibitors; hit rate 15% among 420,000; further: potency means the concentration at half of the fitted maximal effect; nearly all actives have a fitted effect of over 55% in size
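Chicken DT40 Tdp1-/- cells complemented with human TDP1, screened without camptothecin (DMSO vehicle only), 400 cells/well. Compounds pin-transferred, cells incubated at 37 °C for at least 48 hr. Growth read as ATP-dependent luminescence (CellTiter-Glo, 30 min at RT).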
HT1080-NT tox = kills 2HG-producing HT-1080-NT fibrosarcoma cells; HT-1080-NT fibrosarcoma viability, CellTiter-Glo ATP luminescence, 48 h; Potency, µM (top dose mostly 46.1 µM), inactives show at the top dose activity, negative = less viability, hits mostly cytotoxic; hit rate 1.6% among 360,000; AID 686970;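 further: NT is the 2HG producing partner of a matched IDH1 knockdown line; potency means the concentration at half of the fitted maximal effect; 0% = DMSO-treated cells and -100% = media-only wells without cells; nearly all actives have a fitted effect of over 55% in size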
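Viability by CellTiter-Glo luminescence after 48 h compound exposure at 37C of HT-1080-NT cells (750/well, RPMI, 5% FBS). % activity scaled between DMSO wells and medium-only wells, then curve-fitted and categorized by curve class.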
HT1080 IDH1KD tx = toxicity to HT-1080 IDH1 knockdown cells (counter line). AID 686971. HT-1080 IDH1 knockdown viability, ATP luminescence, 48 h. hit rate 2% among 360,000. Potency, µM (top dose mostly 46.1 µM), inactives show at the highest dose activity, negative = toxicity, most hits filed as cytotoxic;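 further: potency means the concentration at half of the fitted maximal effect; 0% = DMSO wells and -100% = cell-free medium wells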
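Knockdown cells (IDH1KD HT-1080) received compounds 2 h after plating at 750 cells/well and were kept 48 h at 37 °C in 5% FBS RPMI. A CellTiter-Glo luminescence read gave % activity for curve fitting.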
DT40 TDP1 CPT = DT40-hTDP1 cell growth loss with CPT | chicken DT40 Tdp1-/-;hTDP1 cells + 20 nM CPT, ATP luminescence, 48 h | Potency, µM (doses to about 46.2 µM), for inactives: top-dose activity change, negative = growth inhibition, hits mostly inhibitors | AID 686979 | hit rate 12% among 420,000; further: potency means the concentration at half of the fitted maximal effect; nearly all actives have a fitted effect of over 55% in size
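Chicken DT40 Tdp1-/- cells complemented with human TDP1, 400 cells/well, exposed to compounds plus 20 nM camptothecin for at least 48 h at 37 C; viability read as ATP content by CellTiter-Glo luminescence.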
Starred values were filed as active, the others as inactive; u = inconclusive; x = no result given. Unless noted, the call rests on the fitted dose curve; in most records, active means well fitted curve in the direction sought with a large enough effect; inconclusive means small, poorly fitted or top-dose-only effect, or another doubt; inactive means no such curve, though single readings can be large; an effect the other way counts as inactive or inconclusive. Unless noted, on the % scale 0 is the no-effect control and ±100 the full control effect.

SMILES	ELG1 DNA repair	IL-1B inflam inh	DT40 TDP1 no CPT	HT1080-NT tox	HT1080 IDH1KD tx	DT40 TDP1 CPT
CCC1CCCCN1S(=O)(=O)c1ccc(NC(=O)C2CC(=O)N(C(C)(C)C)C2)cc1 (stereo unspecified)	x	-5	-24%	19%	19%	10%
Cn1nc(-c2ccncc2)nc2c(=O)n(C)c(=O)nc1-2	x	x	0.35µM*	x	x	0.32µM*
CCCNC(=O)C1(C)CCN(Cc2cc3ccccc3o2)C1 (stereo unspecified)	x	31	u	9%	13%	u
O=C(NN=Cc1ccc2c(c1)OCO2)NN=Cc1ccc2c(c1)OCO2	x	-89*	u	-23%	-30%	2%
Cc1ccsc1C(=O)OC(C)C(=O)NC1CCCCC1C (stereo unspecified)	3%	-6	-16%	-1%	-3%	-11%
CCN1C(=O)[C@H]2[C@@H](c3ccc(C)cc3)N3C(=O)N(c4ccc(C)cc4)C(=O)[C@@]3(Cc3ccc(Cl)cc3)[C@H]2C1=O	6%	4	21µM*	15%	9%	18µM*
O=C(NCc1ccc2c(c1)OCO2)c1nc(Cn2cc(Br)cn2)no1	7%	3	-15%	-1%	1%	1%
CCn1c2ccccc2c2cc(NC(=O)C(C)C)ccc21	u	-23	26µM*	-11%	-19%	u
Cc1ccc(Nc2c(-c3cccc(Cl)c3)nc3cccc(C)n23)cc1	x	x	16µM*	x	x	u
COc1cc(C2(C)SCCCS2)cc(OC)c1OC	x	5	u	-1%	u	u
CC(C)(C)Cc1c(-c2ccc(Br)cc2)nc2ccc(Cl)cn12	x	61	u	u	u	21µM*
CCN(CC)C(=O)C1=CC(c2ccc3c(c2)OCO3)=NS(=O)(=O)N1C	x	x	-1%	x	x	16%
CC(OC(=O)c1ccccn1)C(=O)Nc1nc(-c2ccc(F)c(F)c2)cs1 (stereo unspecified)	u	u	23µM*	4%	6%	26µM*
O=C(Nc1ccc2c(c1)CCCN2C(=O)c1cccs1)c1ccccc1C(F)(F)F	x	x	23µM*	x	x	u
COc1ccccc1-n1cnnc1SCC(=O)c1cc(C)n(Cc2cccs2)c1C	10%	0	u	0%	-3%	u
CCCc1nc2ccc(C)cn2c1Cc1ccc(C)cc1	x	-4	18µM*	u	u	21µM*
Cc1ccc(NC(=O)CSc2nc3n[nH]c(C)c3c(=N)n2-c2ccccc2C)cc1C	x	x	u	x	x	-28%
Cn1c(-c2cccc([N+](=O)[O-])c2)cnc1NCc1cccc(F)c1	-7%	-14	21µM*	-5%	-3%	u
O=C(CN(Cc1ccccc1)C(=O)CNS(=O)(=O)c1ccc(F)cc1)NCc1ccco1	5%	-9	u	0%	-2%	5%
CN(C)S(=O)(=O)c1cccc(NC(=S)NC23CC4CC(CC(C4)C2)C3)c1	-16%	-5	u	u	-18%	u
Nc1ccc(N2CCCC2)c(S(=O)(=O)Nc2cccc(C(F)(F)F)c2)c1	-2%	u	29µM*	-1%	0%	u
NS(=O)(=O)c1ccc(NCCCn2ccnc2)c([N+](=O)[O-])c1	-5%	-6	-4%	-1%	5%	3%
O=C(COC(=O)/C=C/C(=O)OCC(=O)NC12CC3CC(CC(C3)C1)C2)NC12CC3CC(CC(C3)C1)C2	u	-93*	15µM*	u	u	13µM*
